Screens (PubChem)
Cruzain inh noDet: cruzain (T. cruzi) inhibition without detergent; P25779; purified cruzain, Z-FR-AMC fluorescence, no detergent; Potency, µM, for the others: max response, negative = inhibition, actives largely listed as inhibitors; 2.3% of 200,000 active;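 further: plate controls were enzyme without inhibitor for no effect and buffer without enzyme for full effect; nearly all actives have a fitted effect of over 40% in size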
Target sequence (P25779 123-467 limits assumed): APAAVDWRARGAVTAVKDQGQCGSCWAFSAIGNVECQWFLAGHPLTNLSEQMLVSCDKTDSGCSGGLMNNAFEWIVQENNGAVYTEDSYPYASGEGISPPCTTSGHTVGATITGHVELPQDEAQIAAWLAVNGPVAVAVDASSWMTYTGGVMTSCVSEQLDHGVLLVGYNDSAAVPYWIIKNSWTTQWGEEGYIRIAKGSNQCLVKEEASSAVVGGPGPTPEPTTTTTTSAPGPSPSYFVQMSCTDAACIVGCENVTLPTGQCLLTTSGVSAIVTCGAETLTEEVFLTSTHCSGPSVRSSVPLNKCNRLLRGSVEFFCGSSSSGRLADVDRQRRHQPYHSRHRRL
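Purified cruzain at 1.5 nM, pre-incubated 15 min with compound at room temperature in 100 mM sodium acetate pH 5.5, 5 mM DTT, 0.00005% Triton X-100. Reaction started with 2 uM Z-FR-AMC; AMC fluorescence increase over 60 s gives rate.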
Cruzain Triton: inhibitors of Trypanosoma cruzi cruzain with detergent; purified cruzain, Z-FR-AMC fluorescence, 0.01% Triton; Potency, µM, without a hit: max response, negative = inhibition, actives largely listed as inhibitors; 0.43% of 200,000 active; P25779;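 further: plate controls were neutral wells for no effect and buffer without enzyme for full effect; nearly all actives have a fitted effect of over 40% in size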
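Steps: dispense cruzain (1.5 nM final) in acetate buffer pH 5.5 with DTT and 0.01% Triton X-100; pin-transfer compounds; incubate 15 min RT; add Z-FR-AMC (2 uM final); read fluorescence every 30 s, using the 60 s intensity change.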
* marks the source's active call; other numbers are inactive results; ? = inconclusive. A selection: hits, their analogues and other compounds. The true share with any hit is near 2.4%. The call rests on the fitted dose curve; in most records, active means well fitted curve in the direction sought with a large enough effect; inconclusive means small, poorly fitted or top-dose-only effect, or another doubt; inactive means no such curve, though single readings can be large; an effect the other way counts as inactive or inconclusive. Potency means the concentration at half of the fitted maximal effect.

SMILES | Cruzain inh noDet | Cruzain Triton
Cc1c(C)n(Cc2ccccc2)c2ccc(C(=O)N3CCN(c4ccccc4)CC3)cc12 | ? | -1.7%
CCn1nc(C)c(NC(=O)/C=C/c2ccc(OC)c(COc3ccc(Cl)cc3Br)c2)c1C | 3.5% | -2.2%
Nc1c(C(=O)NCCc2ccccc2)nnn1CC(=O)Nc1ccc(Cl)cc1 | 25.1µM* | -0.7%
O=C(CSc1nnc(-c2ccco2)o1)c1ccccc1 | 15.8µM* | -6.6%
CCCc1nnc2n1N=C(c1ccc(-c3cc(Cl)ccc3Cl)o1)CS2 | 15.8µM* | -3.1%
COc1ccc(CNC(=O)Cn2nc(C)n3cccc3c2=O)cc1 | 25.1µM* | -7.1%
CN1CCN(c2cc(N3CCc4ccccc4C3)c(F)cc2[N+](=O)[O-])CC1 | 12.0% | -1.3%
COc1ccc(-c2coc3cc4oc(=O)cc(C)c4cc23)cc1F | -27.3% | 2.5%
CCOc1ccc(C(=O)c2cn(CC(=O)Nc3ccc(F)c(F)c3)c3cc4c(cc3c2=O)OCCO4)cc1 | 8.2% | -6.2%
COc1ccc(CCNC(=O)c2ccc3c(c2)N=C(C)c2cc(C)ccc2S3)cc1OC | 17.6% | -1.2%
Cc1ccc(-c2cc(C(=O)Nc3ccc4c(c3)OCCO4)c3ccccc3n2)cc1 | 10µM* | -1.0%
C=CCSc1nnc(NC(=O)CSc2ccccn2)s1 | -1.9% | 1.4%
CSc1cccc(NC(=O)C2CCN(S(=O)(=O)c3ccc4[nH]c5c(c4c3)CCCCC5)CC2)c1 | 12.6µM* | 2.7%
Cc1c2cnn(-c3ccccc3)c(=O)c2c(C)n1CCCC(=O)Nc1cc(F)ccc1F | 12.9% | -3.7%
CSc1nc(N(C)CCO)c2sc3nc(-c4ccco4)c4c(c3c2n1)CCC4 | -24.8% | 8.91µM*
Clc1ccc(OCCSCc2nc3ccccc3[nH]2)cc1 | 25.1µM* | ?
COc1ccc(NC(=O)CC2C(=O)N(c3ccc(OC)cc3)C(=O)N2CCC2=CCCCC2)cc1 (stereo not drawn) | 4.5% | -1.6%
Cc1ccc(C(=O)COC(=O)C2CC(=O)N(c3nc(-c4ccccc4)cs3)C2)cc1C (stereo not drawn) | 31.6µM* | 2.2%
Cc1cc(C)cc(NC(=O)Cn2nnc(C(=O)Nc3cc(C)cc(C)c3)c2N)c1 | ? | -4.9%
O=c1c2ccccc2c2c(O)nc(-c3ccccc3)n2n1Cc1ccccc1 | 3.98µM* | 0.7%
O=C(CC1SC(=NCCc2ccccc2)N(/N=C/c2cccs2)C1=O)Nc1ccc(Cl)cc1 (stereo not drawn) | 12.6µM* | -5.7%
O[C@H](CN1CCN(c2cccc(Cl)c2)CC1)C(c1ccccc1)c1ccccc1 | 9.7% | -0.7%
CCOc1ccc(C(=O)Nc2ccc(N3CCCC3)cc2)cc1 | 7.94µM* | -14.6%
COc1ccc(N2C(=O)CC(S/C(N)=N/N=C/c3ccnc4ccccc34)C2=O)cc1 (stereo not drawn) | 10µM* | 25.1µM*
COCCNc1ncnc2ccc(-c3ccc(N(C)C)cc3)cc12 | -0.9% | -5.0%
SMILES | Cruzain inh noDet | Cruzain Triton
COc1ccc(-c2c(C#N)c(SCC(=O)c3cc4ccccc4oc3=O)nc(C)c2C(=O)Nc2ccccc2)cc1 | ? | -1.1%
COc1cccc(C(=O)Nc2cc3cc(OC)ccc3oc2=O)c1 | -1.0% | 0.5%
N#CC1(c2ccccc2)CCCN1C(=O)c1ccccc1Br (stereo not drawn) | -21.8% | 2.9%
c1ccc(-c2ncc(CSc3nncn3-c3ccccc3)s2)cc1 | 11.7% | -1.6%
Cc1ccccc1OCCCCn1c(CCNC(=O)C(C)(C)C)nc2ccccc21 | ? | -7.5%
CCc1cccc(NC(=O)c2ccc(CN3C(=O)C(C)=C(c4ccc(OC)cc4)S3(=O)=O)cc2)c1 | 25.1µM* | -7.1%
COc1cc(NC(=O)CN2C(=O)NC(C)(c3ccccc3)C2=O)c(C)cc1[N+](=O)[O-] (stereo not drawn) | -11.4% | -5.1%
Cc1ccc(C)c(NC(=O)CSc2nc(-c3ccccc3)c(C#N)c(=O)[nH]2)c1 | 2.3% | -3.3%
Fc1ccc(Cn2ccc(-c3cnc(-c4ccccc4)s3)n2)cc1 | 0.3% | 0.6%
O=C(CSc1nc(-c2ccccc2)nc2c1CCCC2)c1ccc(F)cc1 | 4.0% | -3.3%
O=c1oc(-c2cccs2)nc2sc3c(c12)CCC3 | 12.6µM* | 0.9%
Cc1ccc(N(CC(=O)N/N=C/c2ccc(OC3CSC3)cc2)S(=O)(=O)c2ccccc2)cc1 | ? | -0.8%
COC(=O)c1ccc(-c2nc3cc(Cl)c(N)cc3s2)cc1 | 7.94µM* | 5.9%
CCCCNC(=S)N(C)/N=C/c1sc(N2CCCCC2)nc1-c1cccs1 | -28.3% | -2.7%
COc1ccc(S(=O)(=O)N(CC(=O)Nc2cccc(C)c2)c2ccc(C)cc2)cc1OC | 28.1% | -5.0%
Cc1ccc(NC(=O)c2cnc(SCC(=O)N3CCOCC3)n(C)c2=O)cc1 | -4.6% | 0.7%
